Results: the supplement of paper PMC6522484
Counter-ions that a name gives are not always drawn. ± gives the standard deviation of the averaged measurements.

Legend:
DLD1 [1] = assay: cell viability (CellTiter-Glo) relative to plate median (fraction of plate median); higher = more viable cells; settings: 10 µM, treatment time 24 h
In short: (§1)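 Kinase inhibitor library compounds were added at a final 10 µM for 24 h to colorectal cancer cells in 384-well plates, 24 h after seeding. The cells stably expressed lentiviral TCF/Wnt firefly luciferase reporters. Firefly luciferase and CellTiterGlo luminescence came from parallel plates, and each well was normalised to its plate median (webcellHTS2, additive, untransformed), averaged over two independent replicates.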

HCT116 [2] = assay: as above; settings: 10 µM; treatment time 24 h; reporter: TCF4/Wnt
In short: as §1

SW480 [3] = assay: as above; settings: 10 µM; treatment time 24 h; reporter: 7TFP
In short: as §1

DLD1 [4] = assay: TCF/Wnt firefly luciferase reporter signal relative to plate median (fraction of plate median); higher = higher Wnt reporter signal; settings: 10 µM, treatment time 24 h
In short: as §1

HCT116 [5] = assay: as above; settings: 10 µM; treatment time 24 h; reporter: TCF4/Wnt
In short: as §1

SW480 [6] = assay: as above; settings: 10 µM; treatment time 24 h; reporter: 7TFP
In short: as §1

Row | Structure (SMILES) | cell viability (DLD1 [1]; reporter: 7TFP) | cell viability (DLD1 [1]; reporter: TCF4/Wnt) | cell viability (HCT116 [2]) | cell viability (SW480 [3]) | TCF/Wnt firefly luciferase reporter signal (DLD1 [4]; reporter: 7TFP) | TCF/Wnt firefly luciferase reporter signal (DLD1 [4]; reporter: TCF4/Wnt) | TCF/Wnt firefly luciferase reporter signal (HCT116 [5]) | TCF/Wnt firefly luciferase reporter signal (SW480 [6])
1 | CC[C@@H]1C(=O)N(C)c2cnc(Nc3ccc(C(=O)NC4CCN(C)CC4)cc3OC)nc2N1C1CCCC1 | 0.736 ± 0.16 | 0.863 ± 0.04 | 0.56 ± 0.13 | 0.897 ± 0.067 | 1.97 ± 0.2 | 2.25 ± 0.078 | 0.983 ± 0.93 | 1.36 ± 0.48
2 | CC[C@H](CO)Nc1nc(NCc2ccccc2)c2ncn(C(C)C)c2n1 [Roscovitine (Seliciclib, CYC202)] | 0.852 ± 0.065 | 0.922 ± 0.0099 | 0.923 ± 0.12 | 0.833 ± 0.039 | 1.14 ± 0.35 | 1.46 ± 0.23 | 1.34 ± 0.43 | 1.02 ± 0.028
3 | COC(=O)c1ccc2c(C(=Nc3ccc(N(C)C(=O)CN4CCN(C)CC4)cc3)c3ccccc3)c(O)[nH]c2c1 [BIBF1120 (Vargatef)] | 1.21 ± 0.18 | 1.04 ± 0.014 | 1.06 ± 0.028 | 1.125 ± 0.0071 | 1.35 ± 0.035 | 1.03 ± 0.18 | 0.749 ± 0.54 | 0.895 ± 0.53
4 | Cc1[nH]nc2ccc(-c3cncc(OC[C@@H](N)Cc4ccccc4)c3)cc12 | 1.02 ± 0.18 | 1.17 ± 0.05 | 0.755 ± 0.036 | 1.19 ± 0.099 | 0.51 ± 0.029 | 0.189 ± 0.021 | 0.196 ± 0.047 | 0.822 ± 0.042
5 | N#C/C(=C\c1ccc(O)c(O)c1)C(=O)NCc1ccccc1 | 0.874 ± 0.063 | 0.946 ± 0.031 | 1.08 ± 0.028 | 0.94 ± 0.032 | 0.656 ± 0.15 | 1.2 ± 0.13 | 1.1 ± 0.021 | 0.834 ± 0.016
6 | COc1ccc(-c2ccc3c(N4CCOC[C@@H]4C)nc(N4CCOC[C@@H]4C)nc3n2)cc1CO | 0.94 ± 0.14 | 0.921 ± 0.033 | 0.823 ± 0.12 | 1.17 ± 0.099 | 0.34 ± 0.042 | 0.4795 ± 0.0021 | 0.567 ± 0.08 | 0.829 ± 0.035
7 | O=c1cc(-c2cccc3c2Sc2ccccc2S3)oc(N2CCOCC2)c1 | 1.02 ± 0.1 | 0.999 ± 0.03 | 1.11 ± 0.035 | 0.875 ± 0.0042 | 1.42 ± 0.13 | 1.18 ± 0.13 | 1.6 ± 0.4 | 1.18 ± 0.13
8 | Cc1ccc(Nc2nccc(N(C)c3ccc4c(C)n(C)nc4c3)n2)cc1S(N)(=O)=O [Pazopanib HCl] | 1.11 ± 0.23 | 1.03 ± 0.073 | 1.065 ± 0.0071 | 0.846 ± 0.018 | 1.125 ± 0.0071 | 1.06 ± 0.19 | 1.14 ± 0.028 | 0.931 ± 0.087
9 | C#Cc1cccc(Nc2ncnc3cc(OCCOC)c(OCCO)cc23)c1 | 0.923 ± 0.073 | 0.988 ± 0.045 | 1.22 ± 0.064 | 0.961 ± 0.013 | 0.821 ± 0.11 | 0.819 ± 0.14 | 0.804 ± 0.012 | 1.05 ± 0.098
10 | COc1cc2/c(=N/c3ccc(Br)cc3F)nc[nH]c2cc1OCC1CCN(C)CC1 [Vandetanib (Zactima)] | 0.921 ± 0.18 | 1.08 ± 0.057 | 1.14 ± 0.085 | 1.2 ± 0.035 | 0.9625 ± 0.0035 | 0.773 ± 0.093 | 0.916 ± 0.081 | 1.2 ± 0.092
11 | COc1cc2c(Nc3ccc(NC(=O)c4ccccc4)cc3)ncnc2cc1OCCCN1CCOCC1 | 0.8075 ± 0.005 | 0.872 ± 0.042 | 1.01 ± 0.041 | 1.11 ± 0.021 | 1.13 ± 0.085 | 1.19 ± 0.2 | 1.42 ± 0.23 | 1.43 ± 0.057
12 | CCCCCCCCCCCCc1ccc(S(=O)(=O)Nc2nncs2)cc1 | 1.03 ± 0.05 | 0.966 ± 0.037 | 1.16 ± 0.035 | 0.91 ± 0.016 | 0.981 ± 0.041 | 1.14 ± 0.18 | 1.21 ± 0.16 | 0.959 ± 0.12
13 | CNC(=O)c1nn(C)c2c1C(C)(C)Cc1cnc(Nc3ccc(N4CCN(C)CC4)cc3)nc1-2 | 1.02 ± 0.2 | 0.941 ± 0.049 | 0.659 ± 0.18 | 1.14 ± 0.099 | 0.274 ± 0.088 | 0.3665 ± 0.0035 | 0.146 ± 0.022 | 0.845 ± 0.096
14 | Cc1cnc(Nc2ccc(OCCN3CCCC3)cc2)nc1Nc1cccc(S(=O)(=O)NC(C)(C)C)c1 | 1.07 ± 0.064 | 1.14 ± 0.16 | 1.14 | 0.871 ± 0.04 | 1.2 ± 0.26 | 1.14 ± 0.18 | 1.31 ± 0.22 | 1.06 ± 0.078
15 | CCCNC(=O)Nc1ccc(Oc2ncnc3cc(OC)c(OC)cc23)cc1Cl | 1.15 ± 0.085 | 1.02 ± 0.03 | 1.15 ± 0.035 | 0.9145 ± 0.005 | 1.2 ± 0.085 | 1.11 ± 0.085 | 1.04 ± 0.042 | 0.975 ± 0.14
16 | CN(C)c1ccc(-c2nc3ncc(Cl)c(N4CCN(CC(=O)Nc5nccs5)CC4)c3[nH]2)cc1 | 1.1 ± 0.05 | 1.04 ± 0.021 | 1.14 ± 0.028 | 0.96 ± 0.057 | 1.1 ± 0.3 | 1.1 ± 0.31 | 1.26 ± 0.17 | 1.16 ± 0.064
17 | CC(=O)NCC(=O)N1[C@@H]2CC[C@H]1c1ccc(Nc3ncc(C(F)(F)F)c(NC4CCC4)n3)cc12 | 0.907 ± 0.028 | 1.04 ± 0.08 | 0.256 ± 0.13 | 0.877 ± 0.071 | 0.742 ± 0.09 | 1.24 ± 0.092 | 0.149 ± 0.0021 | 1.21 ± 0.11
18 | CNC(=O)c1cccc(-c2ccc3c(N4CCOC[C@@H]4C)nc(N4CCOC[C@@H]4C)nc3n2)c1 | 0.9035 ± 0.0064 | 0.874 ± 0.045 | 0.794 ± 0.055 | 1.07 | 0.328 ± 0.086 | 0.487 ± 0.073 | 0.549 ± 0.09 | 0.629 ± 0.35
19 | Nc1ncnc2c1c(-c1cccc(OCc3ccccc3)c1)cn2C1CC(CN2CCCC2)C1 (stereo not drawn) | 0.77 ± 0.15 | 0.809 ± 0.088 | 0.67 ± 0.095 | 0.952 ± 0.15 | 0.627 ± 0.15 | 0.755 ± 0.047 | 0.75 ± 0.29 | 0.895 ± 0.33
20 | Cc1cc(Nc2cc(N3CCN(C)CC3)nc(/C=C/c3ccccc3)n2)n[nH]1 | 0.88 ± 0.03 | 0.942 ± 0.061 | 0.678 ± 0.019 | 0.9085 ± 0.0035 | 1.06 ± 0.11 | 1.01 ± 0.21 | 1.23 ± 0.33 | 0.687 ± 0.28
21 | O=C1NC(=O)/C(=C/c2ccc3c(c2)OC(F)(F)O3)S1 | 1.285 ± 0.0071 | 1.09 ± 0.021 | 1.15 ± 0.13 | 0.882 ± 0.034 | 0.944 ± 0.35 | 1.06 ± 0.24 | 1.18 ± 0.22 | 1.03 ± 0.21
